The record followed here is PubChem BioAssay (Tox21).

Inconclusive results are not listed. Some structures have more than one record in an assay (separate samples or runs), and their calls can disagree. Activity calls are given as the source filed them. Calls come from the whole dose curve.
% is set by controls: 0 for no effect and ±100 for the full control effect; potency is the fitted concentration of half-maximal effect.

A short description of this assay: qHTS assay to identify small molecule antagonists of the sonic hedgehog signaling (Shh) pathway (AID 1259369). Note: nearly all actives have a fitted effect of over 45% in size. To be noted: NIH/3T3 Gli1-Luc reporter, Shh antagonist, luminescence 24 h; series mostly up to 92.4 µM; activity change, negative = inhibition: at the top concentration. From the text: U.S. Tox21 Program National Center for Advancing Translational Sciences [NCATS] NIH Chemical Genomics Center [NCGC] U.S. Environmental Protection Agency [EPA] National Institutes of Environmental Health Sciences [NIEHS] National Toxicology Program [NTP] U.S. Food and Drug Administration [FDA] Tox21 Assay Overview: The sonic hedgehog (Shh) pathway is essential for normal embryonic development. Dysregulation of the Shh pathway can cause severe developmental defects in organs. Therefore chemicals that interfere with the pathway are potential developmental toxicants. A cell line designated 3T3Gli1-Luc (DMB/OARSA/CFSAN/FDA, Laurel, MD), a NIH/3T3 derived clone containing stably integrated Gli1-Luc reporter is used to detect chemical interference of the Shh pathway, by changes in the expression of the firefly Luc gene under the control of the Gli1 transcriptional response element. This cell line was used to screen Tox21 libraries for identifying and prioritizing the potential developmental toxicants that interfere Shh pathway. Conditioned medium-stimulated mode was used to screen for chemicals inhibiting Shh signaling.
Tox21 Assay Protocol Summary: 3T3 Gli1-Luc cells were dispensed at 2,000 per well in 5uL of culture medium into white solid bottom 1536-well plates (Greiner Bio-One, Monroe, NC) using a Multidrop Combi (Thermo Scientific, Waltham, MA) dispenser. The assay plates were incubated at 37 C and 5% CO2 for 4hr, and then 23nL of compounds dissolved in DMSO and positive control were transferred using a Pintool station (Wako, San Diego, CA). The compound transfer was followed by the addition of 1ul conditioned medium or assay buffer using two separate tips of Flying Reagent Dispenser (FRD, Aurora Discovery, San Diego, CA). The assay plates were incubated at 37C and 5% CO2 for 24hr. For luciferase read, 4uL of Amplite Luciferase reporter gene assay reagent (AAT Bioquest, Inc. Sunnyvale, CA) was added to each well of the assay plates using FRD and incubated at room temperature for 30min. The luminescence signal was measured using a ViewLux plate reader (Perkin Elmer, Shelton, CT).
Take `O=[N+]([O-])c1ccc2ccc3cccc4ccc1c2c34`: the “activity change, negative = inhibition” value is -32% (inactive). On the same count and under the same terms, next, `Cc1cc(C)cc(OP(=O)(Oc2cc(C)cc(C)c2)Oc2cc(C)cc(C)c2)c1`: 4.17% (inactive).

Consider `O=C(O)c1cc[c]([Hg][Cl])cc1`, for which the Potency was 1.72 µM (active).

Take `CC(C)OC(=O)C(O)(c1ccc(Cl)cc1)c1ccc(Cl)cc1`: the Potency was 54.5 µM (active). Still for that read-out and setting: next, `CC(C)C1CCC(Cc2ccc(Cl)cc2)C1(O)Cn1cncn1` (stereo not given): 17.1 µM (active). Still for that read-out and setting: the figure for `CNC(C)Cc1ccc2c(c1)OCO2` (stereo not given) is 18.9 µM (active); for `CCCCCCCCCCCCCC[P+](CCCCCC)(CCCCCC)CCCCCC` (tested in a mixture with another compound) it is 0.969 µM (active). Turning to `Cc1ccc(CCl)cc1`, the “activity change, negative = inhibition” value is 1.42% (inactive). For the molecule `S=C(SSC(=S)N1CCCCC1)N1CCCCC1`, the Potency was 5.96 µM (active). Consider `COP(=O)(OC)SCn1c(=O)oc2cc(Cl)cnc21`, for which the “activity change, negative = inhibition” value is -24.6% (inactive).

In the case of `CCN(CC)C(=S)[S-].CCN(CC)C(=S)[S-].[Zn+2]`, the Potency is 0.481 µM (active).

Take `C[C@]12CC[C@H](O)C[C@H]1CC[C@@H]1[C@@H]2C[C@@H](O)[C@]2(C)[C@@H](C3=CC(=O)OC3)CC[C@]12O`: the “activity change, negative = inhibition” value is 21.4% (inactive). Still for that read-out and setting: the figure for `Nc1c(Oc2ccccc2)cc(O)c2c1C(=O)c1ccccc1C2=O` is 16.8% [at 42.5 µM] (inactive). For `CCOCn1c(-c2ccc(Cl)cc2)c(C#N)c(Br)c1C(F)(F)F`, the Potency was 0.611 µM (active). Consider `C=COCCCl`, for which the “activity change, negative = inhibition” value was 27.8% (inactive). Take `O=[N+]([O-])c1cc([N+](=O)[O-])c2ccccc2c1`: the Potency is 1.22 µM (active).

For the molecule `COc1ccc(OC)c(CC(C)N)c1` (stereo not given), the “activity change, negative = inhibition” value is -3.37% (inactive).

On to `CC(=O)c1ccc(-c2ccccc2)cc1`, for which the “activity change, negative = inhibition” value was 8.51% (inactive). In the case of `Clc1ccc(-c2ccc(Cl)c(Cl)c2Cl)c(Cl)c1Cl`, the “activity change, negative = inhibition” value is 23.3% (inactive). `ClC(Cl)=C(c1ccc(Cl)cc1)c1ccc(Cl)cc1`: the Potency result was “inactive”. `COc1cc(N)c(Cl)cc1C(=O)NC1CN2CCC1CC2` (stereo not given): the “activity change, negative = inhibition” value was -14.3% [at 42.5 µM] (inactive). As for `CC(C)CCCCCOC(=O)c1ccccc1C(=O)OCCCCCC(C)C`, the Potency is 17 µM (active).

For `C[C@@H]1CC[C@@]2(OC1)O[C@H]1[C@@H](O)[C@H]3[C@@H]4CC[C@H]5C[C@@H](O[C@@H]6O[C@H](CO)[C@H](O[C@@H]7O[C@H](CO)[C@@H](O)[C@H](O[C@@H]8OC[C@@H](O)[C@H](O)[C@H]8O)[C@H]7O[C@@H]7O[C@H](CO)[C@@H](O)[C@H](O[C@@H]8O[C@H](CO)[C@@H](O)[C@H](O)[C@H]8O)[C@H]7O)[C@H](O)[C@H]6O)[C@H](O)C[C@]5(C)[C@H]4CC[C@]3(C)[C@H]1[C@@H]2C`, the Potency is 1.15 µM (active). Consider `CCCCN(CCCC)C(=S)[S-].CCCCN(CCCC)C(=S)[S-].[Zn+2]`, for which the Potency is 4.85 µM (active). For the molecule `CC(C)OS(C)(=O)=O`, the “activity change, negative = inhibition” value is 3.57% (inactive). On the same count and under the same terms, the figure for `NC(=O)c1ccc(N)nc1` is 21.3% (inactive). With `[CH3][Hg][Cl]`, the Potency is 34.3 µM (active).

In the case of `CC(C)(C)OO`, the “activity change, negative = inhibition” value was 0.0766% (inactive). As to `Clc1ccc(CO/N=C(\Cn2ccnc2)c2ccc(Cl)cc2Cl)c(Cl)c1`, the Potency is 4.73 µM (active). As to `N#Cc1c(-c2ccc(Cl)cc2)[nH]c(C(F)(F)F)c1Br`, the Potency was 0.77 µM (active).

As to `Cc1ccc(C(=O)Cl)cc1`, the “activity change, negative = inhibition” value is -6.2% (inactive). For the molecule `CN(C)S(=O)(=O)N(SC(F)(Cl)Cl)c1ccccc1`, the Potency is 2.17 µM (active).

Consider `Clc1ccc(COC(Cn2ccnc2)c2ccc(Cl)cc2Cl)cc1` (stereo not given), for which the Potency was 11.4 µM (active). As to `CC(=O)C(Cl)(Cl)Cl`, the Potency is 5.9 µM (active).

For `CCCN(CC)CC1COC2(CCC(C(C)(C)C)CC2)O1` (stereo not given), the “activity change, negative = inhibition” value was 5.31% (inactive).

Take `CCOP(=S)(OCC)OC(Cl)C(Cl)(Cl)Cl` (stereo not given): the “activity change, negative = inhibition” value is 0% (inactive). On the same count and under the same terms, next, `Nc1ccccc1C(=O)OC/C=C/c1ccccc1`: -22.1% (inactive); `C[C@H]1CC[C@@H]2[C@@H](C)[C@H]3[C@H](C[C@H]4[C@@H]5CC=C6CC(O[C@@H]7O[C@H](CO)[C@H](O)[C@H](O[C@@H]8O[C@H](CO)[C@@H](O)[C@H](O)[C@H]8O)[C@H]7O[C@H]7O[C@@H](C)[C@H](O)[C@@H](O)[C@H]7O)CC[C@]6(C)[C@H]5CC[C@]34C)N2C1` (stereo not given in full): -42.7% (inactive). In the case of `Clc1ccc(C(c2ccc(Cl)cc2)C(Cl)(Cl)Cl)cc1`, the Potency was 27.5 µM (active) and inactive. Consider `O=c1[nH]c2ccccc2n1CCCN1CCC(n2c(=O)[nH]c3cc(Cl)ccc32)CC1`, for which the Potency is 4.22 µM (active).
